Here are results for 38 compounds from the supplement of paper PMC5662767.

Structures can show the parent of a compound that is named as a salt.
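Also: flow cytometry read-out as median GFP intensity of gated cells, compounds added 30 min before Hh-conditioned or mock medium, mock-treated cells serving as unstimulated baseline.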

The subject of this assay is Drosophila S2 cl14 SmoIP sensor cells. Nature of the assay: normalized SmoIP GFP fluorescence (untreated unstimulated = 0%, untreated Hh-stimulated = 100%); higher = more Smo activation sensor fluorescence. Conditions: stimulation: mock conditioned medium (-Hh); compound concentration: 2 uM; 24 h.
`O=C(O)CC[C@H]1CC[C@@](c2cc(F)ccc2F)(S(=O)(=O)c2ccc(Cl)cc2)CC1`: the “normalized SmoIP GFP fluorescence” value turned out to be 2.32%. For `CO[C@@H](C(=O)N1Cc2[nH]nc(NC(=O)c3ccc(N4CCN(C)CC4)cc3)c2C1)c1ccccc1`, the “normalized SmoIP GFP fluorescence” value was 12.4%.

As to `Cc1cc(C2CCCCC2)n(O)c(=O)c1` [ciclopirox-ethanolamine], the “normalized SmoIP GFP fluorescence” value was -0.264%. For the compound `Cn1c(=O)n(-c2ccc(C(C)(C)C#N)cc2)c2c3cc(-c4cnc5ccccc5c4)ccc3ncc21`, the “normalized SmoIP GFP fluorescence” value was -5.01%. Regarding `O=C(O)CCCN1CCC(O[C@@H](c2ccc(Cl)cc2)c2ccccn2)CC1` [bepotastine-besilate], the “normalized SmoIP GFP fluorescence” value was -2.31%. Take `CC1(C)CNc2cc(NC(=O)c3cccnc3NCc3ccncc3)ccc21` [Motesanib-Diphosphate]: the “normalized SmoIP GFP fluorescence” value is 43.3%. Then `CCCNS(=O)(=O)Nc1ncnc(OCCOc2ncc(Br)cn2)c1-c1ccc(Br)cc1` [macitentan], with 15.2%; and `CCS(=O)(=O)c1cccc(-c2cc(C(=O)NC3CCN(C)CC3)c(C)c3[nH]c4ncc(C)cc4c23)c1`, with -25.2%; and `Cn1c(=O)cc(N2CCC[C@@H](N)C2)n(Cc2cc(F)ccc2C#N)c1=O` [trelagliptin], with 3.18%. Turning to `CO[C@H]1/C=C\C=C(/C)C(=O)NC2=CC(=O)C(NCCN(C)C)=C(C[C@@H](C)C[C@H](OC)[C@H](O)[C@@H](C)/C=C(\C)[C@@H]1OC(N)=O)C2=O` [17-DMAG,Hydrochloride-Salt], the “normalized SmoIP GFP fluorescence” value was determined as 44.8%.

Consider `O=S(=O)(c1ccccc1)N(CC(F)(F)F)c1ccc(C(O)(C(F)(F)F)C(F)(F)F)cc1`, for which the “normalized SmoIP GFP fluorescence” value is -1.85%. As for `CC(=O)/N=c1/sc(S(N)(=O)=O)nn1C` [methazolamide], the “normalized SmoIP GFP fluorescence” value is -2.48%.

As for `Cc1cn(-c2cc(NC(=O)c3ccc(C)c(Nc4nccc(-c5cccnc5)n4)c3)cc(C(F)(F)F)c2)cn1` [Nilotinib], the “normalized SmoIP GFP fluorescence” value was -4.47%. Consider `Cc1cccc(CC(=O)N2CCc3c2ccc(-c2cn(C)c4ncnc(N)c24)c3F)n1`, for which the “normalized SmoIP GFP fluorescence” value is -1.63%. For the compound `Nc1ccn([C@H]2CC[C@@H](CO)O2)c(=O)n1` [Zalcitabine], the “normalized SmoIP GFP fluorescence” value was -12.4%. Then `N#CC1(c2ccc(NC(=O)c3cccnc3NCc3ccncc3)cc2)CCCC1` [Apatinib-YN968D1], with -1.34%. As to `Fc1ccc(C(c2ccc(F)cc2)N2CCN(C/C=C/c3ccccc3)CC2)cc1` [flunarizine-dihydrochloride], the “normalized SmoIP GFP fluorescence” value turned out to be 6.74%. Take `COc1cc(Nc2c(C#N)cnc3cc(OCCCN4CCN(C)CC4)c(OC)cc23)c(Cl)cc1Cl` [Bosutinib]: the “normalized SmoIP GFP fluorescence” value is 9.08%. Turning to `COCCOc1ccc2c(c1)ncn2-c1ccc2cccc(N3CCC(N)CC3)c2n1`, the “normalized SmoIP GFP fluorescence” value is 80%. Then `CN(C)Cc1c(C(=O)NCCOc2ccc(C(=O)NO)cc2)oc2ccccc12`, with 35.2%. Take `C[C@]12CCC(=O)C=C1[C@@H]1C[C@@H]1[C@H]1[C@@H]3[C@@H]4C[C@@H]4[C@@]4(CCC(=O)O4)[C@@]3(C)CC[C@@H]12` [Drospirenone]: the “normalized SmoIP GFP fluorescence” value was found to be 1.03%. For `Cc1ccc(NCCCc2ccccc2)c(N)c1`, the “normalized SmoIP GFP fluorescence” value came to 40.1%. With `CC(C(=O)O)c1ccc2c(c1)CC(=O)c1ccccc1S2` (stereo not drawn) [zaltoprofen], the “normalized SmoIP GFP fluorescence” value was -1.97%. For the compound `CC(C)C1CCC(C(=O)N[C@H](Cc2ccccc2)C(=O)O)CC1` (stereo partly drawn) [Nateglinide(Starlix)], the “normalized SmoIP GFP fluorescence” value is -4.71%. `CCCOc1ccc(C(=O)OCCN(CC)CC)cc1N` [proparacaine-hcl]: the “normalized SmoIP GFP fluorescence” value is -2.48%.

`CCC(=O)Nc1cccc(Oc2nc(Nc3ccc(N4CCN(C)CC4)cc3OC)ncc2Cl)c1`: the “normalized SmoIP GFP fluorescence” value is -6.51%. With `CNC(=O)c1ccc(-c2cnc3ncc(Cc4ccc5ncccc5c4)n3n2)cc1F`, the “normalized SmoIP GFP fluorescence” value was -1.34%. As to `O=C(NCCS(=O)(=O)c1ccc(C(F)(F)F)cn1)c1ccc(Cl)cc1`, the “normalized SmoIP GFP fluorescence” value was -14.9%. With `CC(=O)O[C@H]1CC[C@@]2(C)C(=CCC3C2CC[C@]2(C)C(c4cccnc4)=CCC32)C1` (stereo partly drawn) [Abiraterone-Acetate-CB7630], the “normalized SmoIP GFP fluorescence” value was -12.7%. Then `Cc1cccc(-c2[nH]c(C(C)(C)C)nc2-c2ccc3nccnc3c2)n1`, with -5.22%; and `COc1cc2c(cc1OC)CN(CCc1ccc(NC(=O)c3cc(OC)c(OC)cc3NC(=O)c3cnc4ccccc4c3)cc1)CC2` [tariquidar], with 2.77%.

With `Cc1ccc(F)c(NC(=O)Nc2ccc(-c3cccc4[nH]nc(N)c34)cc2)c1`, the “normalized SmoIP GFP fluorescence” value was determined as 0.274%.

As for `NCCCCCNCC12CC3CC(CC(C3)C1)C2` [iem-1754-dihydrobromide], the “normalized SmoIP GFP fluorescence” value is -2.31%. With `CC(C(O)c1ccc(O)cc1)N1CCC(Cc2ccccc2)CC1` (stereo not drawn) [ifenprodil-tartrate], the “normalized SmoIP GFP fluorescence” value is -5.15%. For `Cn1cnc2c(F)c(Nc3ccc(Br)cc3F)c(C(=O)NOCCO)cc21`, the “normalized SmoIP GFP fluorescence” value turned out to be 23%.

In the case of `Nc1nc(=O)n([C@@H]2CS[C@H](CO)O2)cc1F` [Emtricitabine], the “normalized SmoIP GFP fluorescence” value is -14.7%.

Turning to `CO[C@H]1C[C@@H]2CC[C@@H](C)[C@@](O)(O2)C(=O)C(=O)N2CCCC[C@H]2C(=O)O[C@H]([C@H](C)C[C@@H]2CC[C@@H](OC(=O)C(C)(CO)CO)[C@H](OC)C2)CC(=O)[C@H](C)/C=C(\C)[C@@H](O)[C@@H](OC)C(=O)[C@H](C)C[C@H](C)/C=C/C=C/C=C/1C` [Temsirolimus], the “normalized SmoIP GFP fluorescence” value is -1.56%.

`CNC(=O)c1cc(COc2nnc(Nc3ccc(Cl)cc3)c3ccoc23)ccn1` [Telatinib-BAY-57-9352]: the “normalized SmoIP GFP fluorescence” value was -14.3%.
